Screening results: PubChem BioAssay, National Center for Advancing Translational Sciences (NCATS)
D2 ag-1: D2 dopamine receptor (human) agonism; 340,000 compounds, 0.53% hits; P14416; AID 485358; activation, % at 2 µM; HEK293 T-REx D2 cells, calcium flux agonist mode;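 active means activation over 3 SD above normal in the single-dose calcium agonist read, cut at about 30% in these data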; further: 0% is about no effect
Target sequence (P14416 whole entry, looked up): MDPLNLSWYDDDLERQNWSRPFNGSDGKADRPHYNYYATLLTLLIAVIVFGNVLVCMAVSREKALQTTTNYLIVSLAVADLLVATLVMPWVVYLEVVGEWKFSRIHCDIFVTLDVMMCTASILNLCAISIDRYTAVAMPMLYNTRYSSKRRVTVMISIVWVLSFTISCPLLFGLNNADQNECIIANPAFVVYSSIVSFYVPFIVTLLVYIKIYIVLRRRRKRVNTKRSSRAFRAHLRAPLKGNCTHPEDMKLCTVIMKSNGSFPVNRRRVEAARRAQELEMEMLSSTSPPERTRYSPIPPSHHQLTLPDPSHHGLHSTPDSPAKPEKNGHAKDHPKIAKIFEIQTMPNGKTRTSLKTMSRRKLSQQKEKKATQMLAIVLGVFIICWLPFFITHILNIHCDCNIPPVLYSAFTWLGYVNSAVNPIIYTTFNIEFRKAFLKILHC
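Agonism scored from kinetic calcium signal (1 read/sec, 180 s) following compound pin transfer, after a 10 s baseline. Cells: HEK293 Trex line expressing inducible D2 receptor coupled to calcium, dye-loaded after overnight culture at 30 C.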
D2 PAM-1: human D2 receptor positive allosteric modulation; 360,000 compounds, 0.23% hits; potentiation, % (concentration not given with the values); P14416; DiscoveRx D2 beta-arrestin cells, luminescence, 90 min; 100% = 57 uM dopamine signal; in the data active means potentiation above about 50%; inconclusive means mostly about 30% to 49%
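D2 cells co-treated with compound plus 50 nM dopamine (EC20) for 90 min at 37 deg C to detect potentiation. Beta-arrestin recruitment was read as enzyme-fragment luminescence after 1 h at ambient temperature. Full response was set by 57 uM dopamine.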
D2 ag-2: human D2 receptor agonism in beta-arrestin assay; P14416; DiscoveRx PathHunter D2 beta-arrestin, luminescence, 90 min; 100% = 57 uM dopamine signal; activation, % (test concentration not listed); 360,000 compounds, 0.084% hits; AID 624465; in the data active means activation above about 40%; inconclusive means between about 15% and that limit
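Agonist mode: compounds alone added to overnight-plated D2 PathHunter cells for 90 min at 37 C, with 57 uM final dopamine (EC100) defining full response. Beta-arrestin recruitment detected by chemiluminescent reagent, read after 1 h at ambient temperature.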
D2 antag: antagonizes the human D2 dopamine receptor. P14416. 340,000 compounds, 2% hits. AID 485344. HEK293 TREx D2 cells, calcium flux, dopamine EC80. inhibition, % at 10 µM; in the data active means inhibition above about 30%; inactive means below that, where a call was filed; further: 0% is about no effect
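Overnight-induced (tetracycline, 30 C) HEK293 T-REx cells carrying force-coupled D2 receive a no-wash calcium dye, then compound, then EC80 dopamine at 180 s; signals are read kinetically throughout.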
D2 PAM-2: D2 dopamine receptor (human) potentiation | 340,000 compounds, 0.34% hits | AID 485347 | P14416 | potentiation, % at 10 µM | HEK293 T-REx D2, calcium flux, EC20 dopamine potentiation;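 active means potentiation over 3 SD above the plate norm, cut at about 30% in these data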; further: 0% is about no effect
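Tetracycline-induced HEK293 T-REx cells force-coupled to calcium signalling expressed D2; compounds were pin-added after a 10 s baseline, read kinetically 180 s, then an EC20 dopamine challenge followed with a further 180 s calcium read.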
Numbers without * were called inactive; ? = inconclusive; / = no result shown; ! = a repeat was not active. In the library only some 2.4% were active in any assay of this set; here they are far more common.

SMILES	D2 ag-1	D2 PAM-1	D2 ag-2	D2 antag	D2 PAM-2
Cc1ccc(/C=N/N2CCN(c3ccccn3)CC2)cc1	1	-8	-1	-15	13
CS(=O)(=O)N(CC(=O)Nc1cccc([N+](=O)[O-])c1)c1ccccc1F	-1	-5	-6	44*	5
COc1cc(-c2noc(C)c2C#CC2(N)CCCCC2)cc(OC)c1OC	0	-10	-4	5	-13
COc1cccc(NC(=O)CN(C)C(=O)CC(NC(=O)c2ccccc2Cl)c2ccccc2)c1 (stereo unspecified)	0	-5	-1	32*	-22
O=C1NC[C@@H](Cc2cccc3ccccc23)N(CC2(c3ccccc3)CC2)C1=O	0	2	-1	12	32*
O=C(Nc1ccccc1)c1ccccc1CCc1ccccc1	1	-12	-1	32*	-4
Cc1cc(C)c(NC(=O)CCn2c(=O)c3cccn3c3cccnc32)c(C)c1	/	/	/	/	2
COc1ccc(Nc2cc(C(=O)NCc3ccccc3)c3ccccc3n2)cc1OC	0	/	/	/	/
CC(=O)Oc1c(Br)cc(N(C(C)=O)S(=O)(=O)c2ccccc2)c2ccccc12	-3	-1	?	33*	11
O=C(NCCCN1CCN(c2cccc(Cl)c2)CC1)c1ccc(N2CCCC2=O)cc1	0	-2	3	-14	-2
COc1cc2oc(=O)c(Br)c(C)c2c(OC)c1OC	-1	-2	-1	39*	-1
COc1cc(/C=N/N(CCO)C2=NS(=O)(=O)c3ccccc32)cc(OC)c1OC	0	3	4	-31	7
COc1ccc(Cl)cc1NC(=O)CSc1nnc(CN2CCOCC2)n1-c1ccc(Cl)cc1	1	-24	-2	76*	-24
COCC1CCN(Cc2c(C(=O)N3CCN(C4CCCCC4)CC3)nc3ccccn23)C1 (stereo unspecified)	0	-50	-4	-14	-5
CCC1(c2ccc(F)cc2)NC(=O)N(CC(=O)c2ccc[nH]2)C1=O (stereo unspecified)	1	-13	-3	30*	/
Cc1ccc(NC(=O)Nc2cn(CC(C)C)c(=O)c3ccccc23)cc1N(C)C	-2	/	/	/	3
COc1cc(OC)cc(C(=O)NC2CC3CCC(C2)N3Cc2ccco2)c1 (stereo unspecified)	2	-37	-3	48*	-17
Cc1c(NS(=O)(=O)c2ccc(NC(=O)CCC(=O)O)cc2)c(=O)n(-c2ccccc2)n1C	1	-7	8	30*	-4
S=c1[nH]nc(C2CCCCC2)n1/N=C/c1ccccc1	0	-7	-10	-10	-5
CCOC(=O)N1CCN(c2c(NCCc3ccc(OC)c(OC)c3)c(=O)c2=O)CC1	0	-3	-1	36*	2
CC(C)CC(=O)OCc1cc(=O)n2nc(C3CCCCC3)sc2n1	0	/	/	/	-5
Cc1ccc2c(c1)[nH]c1c(N3CCN(Cc4ccccc4)CC3)ncnc12	1	-32	2	-28	16
O=C(c1ccc2c(c1)OCCO2)C1CCN(C(=O)Nc2ccc(F)cc2)CC1	0	0	2	-8	1
CCSc1nnc(NC(=O)c2c(C)noc2C)s1	0	-13	-4	-7	5
CC1(OC(=O)C2CCCC2)C(=O)C=C2C=C(c3ccsc3)N(c3ccccc3)C=C2C1=O (stereo unspecified)	0	-2	15	36*	9
COC(=O)C1CCN(C(=O)c2sc3nc(-c4ccc(F)cc4)cn3c2C)CC1	-1	-6	1	-4	31*
CCOC(=O)/C=c1\s/c(=C\c2ccc3c(c2)OCCO3)c(=O)n1CC(=O)NCC1CCCO1 (stereo unspecified)	0	-8	-2	55*	-4
Cc1cc(C)nc(N2CCN(c3nc(C)cc(C)n3)CC2)n1	-1	/	/	0	-5
CCOC(=O)c1cc(-c2ccccc2)n(CCCC(=O)Nc2cc(C)ccc2OC)c1C	/	/	/	/	11
Cc1ccc(-c2nc3c(c(=O)c4ccccc4n3C)c(=O)n2Cc2ccco2)cc1	4	8	4	36*	12
